Outcome and AC50 data for 16 compounds are collected here from PubChem BioAssay (EPA / NIEHS).

Molecules are shown by their SMILES. Results filed as inconclusive are left out. Calls of active or inactive are those of the source. The calls were made as follows: active = hit-call score of the fitted dose curve at least 0.9, where 1 is the maximum; inconclusive = response in the unintended direction; inactive = score below 0.9.

The target of assay [1] is Estrogen receptor (Homo sapiens) + Estrogen receptor beta (Homo sapiens) (UniProt P03372+Q92731). As to the kind of experiment: OT_ER_ERaERb_1440: Odyssey Thera (OT) 24-hour HEK293T Protein-Complementation Assay for Estrogen Receptor-alpha/-beta Homodimer (AID 2283356).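 Also: heteromer of ER alpha and ER beta binding domains; hits raise reporter fluorescence and both agonists and antagonists give an increase.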 The essentials: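 Readout: mean fluorescence intensity in nucleus (agonists) or nucleus plus cytoplasm (antagonists), read by laser scanning cytometer after 24 h compound exposure of HEK293T cells carrying ERα/ERβ LBD fragment-complementation constructs; DMSO baseline.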
Sequence of Estrogen receptor (Homo sapiens) + Estrogen receptor beta (Homo sapiens) (P03372 whole entry, looked up, the tested form may be a part): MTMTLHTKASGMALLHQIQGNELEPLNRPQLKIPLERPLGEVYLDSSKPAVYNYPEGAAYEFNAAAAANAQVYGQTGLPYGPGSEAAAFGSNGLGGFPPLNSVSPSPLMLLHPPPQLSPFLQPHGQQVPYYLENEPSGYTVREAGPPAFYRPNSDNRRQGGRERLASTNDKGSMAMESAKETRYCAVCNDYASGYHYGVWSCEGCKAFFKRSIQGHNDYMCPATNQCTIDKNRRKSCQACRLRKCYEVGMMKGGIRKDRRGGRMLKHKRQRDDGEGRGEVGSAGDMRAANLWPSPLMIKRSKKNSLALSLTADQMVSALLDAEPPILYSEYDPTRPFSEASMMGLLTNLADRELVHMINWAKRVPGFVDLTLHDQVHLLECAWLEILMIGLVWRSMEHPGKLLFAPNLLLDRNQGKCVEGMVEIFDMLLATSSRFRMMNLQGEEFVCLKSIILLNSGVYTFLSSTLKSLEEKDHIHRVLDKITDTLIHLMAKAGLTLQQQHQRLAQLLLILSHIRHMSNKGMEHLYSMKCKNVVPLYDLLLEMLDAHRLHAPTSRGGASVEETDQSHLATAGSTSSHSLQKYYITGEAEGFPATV
Sequence of Estrogen receptor (Homo sapiens) + Estrogen receptor beta (Homo sapiens) (Q92731 whole entry, looked up, the tested form may be a part): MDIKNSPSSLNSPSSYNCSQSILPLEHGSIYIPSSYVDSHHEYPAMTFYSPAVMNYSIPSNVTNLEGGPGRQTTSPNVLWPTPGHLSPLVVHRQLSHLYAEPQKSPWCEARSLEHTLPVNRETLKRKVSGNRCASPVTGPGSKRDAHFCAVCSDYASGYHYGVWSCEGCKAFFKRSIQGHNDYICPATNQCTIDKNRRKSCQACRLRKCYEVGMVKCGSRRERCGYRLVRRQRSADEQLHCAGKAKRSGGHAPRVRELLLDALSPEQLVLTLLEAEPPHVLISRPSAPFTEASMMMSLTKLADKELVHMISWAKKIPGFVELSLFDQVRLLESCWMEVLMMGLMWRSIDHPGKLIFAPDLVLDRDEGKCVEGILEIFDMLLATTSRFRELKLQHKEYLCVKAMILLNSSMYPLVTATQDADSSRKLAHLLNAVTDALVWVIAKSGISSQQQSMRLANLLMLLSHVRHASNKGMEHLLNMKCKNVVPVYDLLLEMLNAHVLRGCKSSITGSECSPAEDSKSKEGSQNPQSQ

Assay [2] addresses Estrogen receptor beta (Homo sapiens) (UniProt Q92731). As to the kind of experiment: OT_ER_ERbERb_0480: Odyssey Thera (OT) 8-hour HEK293T Protein-Complementation Assay for Estrogen Receptor-beta/-beta Homodimer (AID 2283357).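 Also: active means signal gain over DMSO baseline.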 The gist of the method: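 Cells (HEK293T, stable ER-beta LBD PCA pair) are treated 8 hours, fixed and Draq5-stained; signal is fluorescence intensity increase relative to vehicle, fitted in the gain direction.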

The target of assay [3] is PGR (gene 5241) (UniProt P06401). As to the kind of experiment: NVS_NR_hPR: NovaScreen (NVS) Nuclear Receptor Binding Assay for human Progestron Receptor (PR) (AID 2283360).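 Also: active means loss of bound radioligand signal versus DMSO baseline.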 The gist of the method:
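T47D lysate; tritiated or iodinated radioligand; scintillation count at 18 h. DMSO = negative control/baseline. Primary: 25 uM, duplicate. Secondary: concentration series for actives.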

Assay [4] concerns the target human Thyroid Receptor Alpha (TRa), THRA (gene 7067) (UniProt P10827). As to the kind of experiment: NVS_NR_hTRa_Antagonist: NovaScreen (NVS) Nuclear Receptor Binding Assay for human Thyroid Receptor Alpha Antagonism (TRa) (AID 2283362).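 Also: activity is loss of signal relative to DMSO baseline.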 The essentials:
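AlphaLISA chemiluminescent immunoassay readout, taken 1 h post-dosing in a cell-free system with extracted protein. Activity was scored as signal loss against DMSO negative control, from duplicate single-concentration (25 uM) testing followed by concentration-response follow-up.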

Assay [5] concerns the target Glucocorticoid receptor (Homo sapiens) (UniProt P04150). As to the kind of experiment: NVS_NR_hGR: NovaScreen (NVS) Nuclear Receptor Binding Assay for human Glucocorticoid Receptor (GR) (AID 2283363).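 As to AC50: activity is loss of specific radioligand binding signal relative to DMSO.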 The gist of the method:
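Competitive displacement of a labelled ligand was measured on cell-free receptor preparations after 16 h exposure. Initial testing used 25 uM in duplicate with plate controls; confirmed actives went into concentration series.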

For assay [6], the target named is Retinoic acid receptor alpha (Homo sapiens) (UniProt P10276). As to the kind of experiment: NVS_NR_hRAR_Antagonist: NovaScreen (NVS) Nuclear Receptor Binding Assay for human Retinoic Acid Alpha Receptor Antagonism (RAR) (AID 2283358). The gist of the method: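 TR-FRET, cell-free, antagonist format; 2 h incubation after dosing; DMSO = baseline; signal loss fitted; 25 uM duplicate primary, then conc. series.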
Sequence of Retinoic acid receptor alpha (Homo sapiens) (P10276 whole entry, looked up): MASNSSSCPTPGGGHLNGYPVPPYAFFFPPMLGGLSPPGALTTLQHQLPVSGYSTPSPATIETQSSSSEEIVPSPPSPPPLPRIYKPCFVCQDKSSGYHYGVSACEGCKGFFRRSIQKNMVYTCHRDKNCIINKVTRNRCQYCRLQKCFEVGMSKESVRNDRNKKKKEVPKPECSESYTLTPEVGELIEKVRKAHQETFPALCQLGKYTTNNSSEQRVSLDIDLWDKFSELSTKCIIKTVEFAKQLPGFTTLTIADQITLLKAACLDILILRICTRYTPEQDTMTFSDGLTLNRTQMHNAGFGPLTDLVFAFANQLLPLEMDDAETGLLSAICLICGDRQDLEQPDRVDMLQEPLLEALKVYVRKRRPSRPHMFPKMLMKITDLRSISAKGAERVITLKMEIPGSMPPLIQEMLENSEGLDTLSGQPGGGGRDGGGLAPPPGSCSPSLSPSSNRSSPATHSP

Sequence of Estrogen receptor beta (Homo sapiens) (Q92731 whole entry, looked up, the tested form may be a part): as the sequence (Q92731 whole entry, looked up, the tested form may be a part) above
Sequence of PGR (gene 5241) (P06401 whole entry, looked up): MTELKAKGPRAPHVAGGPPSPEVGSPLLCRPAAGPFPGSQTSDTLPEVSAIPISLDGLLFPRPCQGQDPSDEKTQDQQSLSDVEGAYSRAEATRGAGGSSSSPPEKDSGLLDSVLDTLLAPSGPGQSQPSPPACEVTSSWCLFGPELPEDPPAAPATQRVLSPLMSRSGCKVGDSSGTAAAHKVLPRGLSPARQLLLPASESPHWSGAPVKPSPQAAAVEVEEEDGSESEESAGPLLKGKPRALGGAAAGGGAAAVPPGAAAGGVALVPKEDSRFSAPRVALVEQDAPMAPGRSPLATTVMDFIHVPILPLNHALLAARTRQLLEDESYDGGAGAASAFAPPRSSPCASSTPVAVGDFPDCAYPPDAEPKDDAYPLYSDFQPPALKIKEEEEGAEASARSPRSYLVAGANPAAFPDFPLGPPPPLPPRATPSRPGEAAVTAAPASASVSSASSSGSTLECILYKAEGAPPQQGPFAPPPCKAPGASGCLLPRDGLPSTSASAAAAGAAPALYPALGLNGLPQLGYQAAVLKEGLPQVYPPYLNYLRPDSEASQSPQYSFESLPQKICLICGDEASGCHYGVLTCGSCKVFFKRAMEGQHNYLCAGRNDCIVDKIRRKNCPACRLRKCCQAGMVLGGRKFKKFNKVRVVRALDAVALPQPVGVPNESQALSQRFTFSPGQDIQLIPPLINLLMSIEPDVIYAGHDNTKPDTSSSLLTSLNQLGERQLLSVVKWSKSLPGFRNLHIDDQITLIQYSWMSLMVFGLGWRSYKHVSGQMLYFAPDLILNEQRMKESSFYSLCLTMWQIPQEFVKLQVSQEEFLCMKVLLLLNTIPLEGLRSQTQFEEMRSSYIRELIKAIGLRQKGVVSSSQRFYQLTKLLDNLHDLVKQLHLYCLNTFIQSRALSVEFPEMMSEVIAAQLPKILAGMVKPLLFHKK
Sequence of Glucocorticoid receptor (Homo sapiens) (P04150 whole entry, looked up): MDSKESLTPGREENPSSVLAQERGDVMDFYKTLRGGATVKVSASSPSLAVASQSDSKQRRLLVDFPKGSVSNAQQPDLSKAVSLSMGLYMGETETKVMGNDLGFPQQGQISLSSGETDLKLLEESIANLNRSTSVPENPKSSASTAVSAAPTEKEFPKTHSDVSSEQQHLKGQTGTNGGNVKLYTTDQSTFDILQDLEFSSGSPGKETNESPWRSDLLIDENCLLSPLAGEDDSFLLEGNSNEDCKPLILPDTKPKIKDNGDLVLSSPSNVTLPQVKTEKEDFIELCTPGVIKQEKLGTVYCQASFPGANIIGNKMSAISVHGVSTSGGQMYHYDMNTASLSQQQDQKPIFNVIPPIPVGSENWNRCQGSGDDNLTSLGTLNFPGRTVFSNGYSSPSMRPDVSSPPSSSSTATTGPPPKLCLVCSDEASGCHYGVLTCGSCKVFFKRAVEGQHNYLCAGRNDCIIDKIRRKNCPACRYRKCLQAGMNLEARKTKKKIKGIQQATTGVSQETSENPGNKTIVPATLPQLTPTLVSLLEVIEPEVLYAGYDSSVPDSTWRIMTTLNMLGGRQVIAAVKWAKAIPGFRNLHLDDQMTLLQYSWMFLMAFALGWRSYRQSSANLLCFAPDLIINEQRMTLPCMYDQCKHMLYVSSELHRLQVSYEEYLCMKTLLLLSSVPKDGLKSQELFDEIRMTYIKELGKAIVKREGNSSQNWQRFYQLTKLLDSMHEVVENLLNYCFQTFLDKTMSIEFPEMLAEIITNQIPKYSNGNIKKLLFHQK
Sequence of human Thyroid Receptor Alpha (TRa), THRA (gene 7067) (P10827 whole entry, looked up): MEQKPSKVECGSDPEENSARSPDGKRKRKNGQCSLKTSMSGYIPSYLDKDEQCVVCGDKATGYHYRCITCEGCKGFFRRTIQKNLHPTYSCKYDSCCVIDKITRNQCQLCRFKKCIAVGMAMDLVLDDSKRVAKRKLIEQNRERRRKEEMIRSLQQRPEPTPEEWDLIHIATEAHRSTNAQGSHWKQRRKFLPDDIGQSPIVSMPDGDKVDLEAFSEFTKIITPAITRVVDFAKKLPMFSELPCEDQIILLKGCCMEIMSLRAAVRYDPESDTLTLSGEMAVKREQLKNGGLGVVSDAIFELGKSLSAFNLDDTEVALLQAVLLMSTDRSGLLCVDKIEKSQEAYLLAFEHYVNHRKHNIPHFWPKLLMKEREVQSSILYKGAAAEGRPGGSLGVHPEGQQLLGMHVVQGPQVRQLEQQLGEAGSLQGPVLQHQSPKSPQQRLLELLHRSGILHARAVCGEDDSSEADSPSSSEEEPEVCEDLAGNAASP

As to `CCOP(=S)(OCC)SCn1c(=O)oc2cc(Cl)ccc21`, the result in assay [1], in assay [2] and in assay [3] was inactive.
The term AC50 denotes the concentration giving half of the maximal activity seen. For `CCCCC(CC)COC(=O)c1ccccc1C(=O)OCC(CC)CCCC` (stereo unspecified), the AC50 in assay [1] is 50 µM (active); in assay [5], 8.8 µM (active). Besides, the compound was classed as inactive in assay [2] and in assay [4].
For the compound `CC(Oc1ccc(Cl)cc1Cl)C(=O)O` (stereo unspecified), in assay [6], the compound was classed as inactive.
As to `COC(=O)N(OC)c1ccccc1COc1ccn(-c2ccc(Cl)cc2)n1`, the result in assay [1] and in assay [2] was inactive. Besides, the half-maximal activity concentration (AC50) in assay [5] was 2.01 µM (active).
Turning to `CON(C)C(=O)Nc1ccc(Cl)c(Cl)c1`, the result in assay [3] was inactive. The concentration at half-maximal activity (AC50) in assay [5] was 8.61 µM (active).
Consider `COc1nc(NC(C)C)nc(NC(C)C)n1`, for which the result in assay [1] and in assay [2] was inactive.
In the case of `COc1cnc(OC)n2nc(NS(=O)(=O)c3c(OCC(F)F)cccc3C(F)(F)F)nc12`, the compound was classed as inactive in assay [2].
As for `CCNc1nc(Cl)nc(NCC)n1`, the outcome in assay [1], in assay [2] and in assay [5] was inactive.
As for `C#CCOS(=O)OC1CCCCC1Oc1ccc(C(C)(C)C)cc1` (stereo unspecified), the outcome in assay [1], in assay [2] and in assay [4] was inactive. For the same compound, the concentration at half-maximal activity (AC50) in assay [5] was 16.5 µM (active).
Consider `CNC(=S)S`, for which the outcome in assay [1], in assay [2] and in assay [5] was inactive.
As for `CNC(=O)ON=CC(C)(C)SC`, the compound was called inactive in assay [3] and in assay [5].
With `COP(N)(=O)SC` (stereo unspecified), the result in assay [1], in assay [2], in assay [6] and in assay [5] was inactive.
For the compound `CCNc1nc(Cl)nc(NC(C)C)n1`, the outcome in assay [1], in assay [2], in assay [3], in assay [4] and in assay [5] was inactive.
Regarding `COC(=O)c1ccccc1C(=O)OC`, the result in assay [1], in assay [2], in assay [6], in assay [3] and in assay [5] was inactive.
For `CCOC(=O)C(Cl)Cc1cc(-n2nc(C)n(C(F)F)c2=O)c(F)cc1Cl` (stereo unspecified), in assay [2], the compound was called inactive.
With `OC(c1ccc(Cl)cc1)(c1cncnc1)c1ccccc1Cl` (stereo unspecified), the results for the concentration at half-maximal activity (AC50) in assay [1], in assay [2] and in assay [5] were 12.1 µM (active), 12.5 µM (active) and 8.34 µM (active), respectively.
